From PubChem BioAssay
An excerpt weighted towards active compounds, which were near 0.5% of everything screened.
phage Ecoli inh – growth loss of phage-infected E. coli, primary screen, RecBCD inhibitor project, absorbance, with phage, HTS; inhibition, % at 11.9 µM; hit rate 0.26% among 360,000; in the data active means inhibition above about 11%
E coli growth-1 – E. coli growth inhibition, primary screen, OD600; hit rate 0.21% among 330,000; Escherichia coli growth, 23 h; active compounds read low; OD600 absorbance (test concentration not listed);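 active means OD600 absorbance below the run mean of sample wells minus 3.6 SD, in any replicate, cut at about 0.56 in these data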
Tat export inh – E. coli Tat export inhibitors, primary screen, MC4100, TorA-mCherry reporter, fluorescence, single point. inhibition, % at 10 µM. hit rate 0.036% among 340,000. AID 488895, 2010;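 active means mean replicate inhibition at least 50% and at least half of replicates individually reaching 50%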;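 further: exported cargo escapes ClpAP degradation while cytoplasmic cargo is degraded and loses fluorescence; 0% = median of neutral control wells and 100% = median of NaSCN control wells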
AddAB inh – growth inhibition of E. coli expressing H. pylori AddAB, primary screen, AddAB inhibitor project, absorbance. inhibition, % at 11.9 µM. hit rate 0.29% among 330,000. AID 435030, 2010; in the data active means inhibition above about 12%;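 further: 0% = vehicle wells of infected cells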
E coli growth-2 – E. coli V3065 growth inhibition, primary screen, counter-screen for AddAB inhibitor project, absorbance, OD600; hit rate 0.27% among 330,000; 18 h; AID 449728, 2010; inhibition, % at 11.9 µM;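 active means inhibition above the campaign's mean inhibition across all tested compounds plus 3 SD, cut at about 9.9% in these data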;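 further: uninfected addAB+ strain grown without phage in ampicillin broth; 0% = DMSO wells and 100% = ciprofloxacin 0.95 µg/ml wells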
AddAB confirm – growth loss of phage-infected E. coli expressing H. pylori AddAB, confirmation, AddAB inhibitor project, absorbance, E. coli V3065, T4 phage, triplicate; shares compounds with AddAB inh; OD; T4 phage with gene 2 nonsense mutations; inhibition, % at 11.9 µM; hit rate 64% among 880; AID 488942, 2010;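 active means mean inhibition above a set limit taken from the earlier primary screen, cut at about 13% in these data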;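 further: higher means less bacterial growth since AddAB block lets phage replicate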
RecBCD counter – growth loss of RecBCD+ E. coli with mutant T4 phage, counter-screen for AddAB inhibitor project, absorbance, V66 E. coli | shares compounds with AddAB inh | OD growth | inhibition, % at 11.9 µM | hit rate 73% among 880;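 active means mean inhibition above the mean of solvent-only control wells plus 3 SD, cut at about 4% in these data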;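 further: optical density read after an 18 h incubation at 37 °C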
bact viab count – bacterial viability inhibition counter-screen, confirmation, counter-screen for AddAB inhibitor project, absorbance | shares compounds with AddAB inh | absorbance (AddAB counterscreen) | inhibition, % at 11.9 µM | hit rate 35% among 880 | AID 488956, 2010; in the data active means inhibition above about 25%
* = called active by the depositor; x = not tested or not shown.

SMILES	phage Ecoli inh	E coli growth-1	Tat export inh	AddAB inh	E coli growth-2	AddAB confirm	RecBCD counter	bact viab count
CC(=O)Nc1cccc(NC(=O)CSc2ccc(-c3ccccn3)nn2)c1	10	0.64	-5	5	4	x	x	x
Cc1ccc(NC(=O)CCC(=O)N/N=C/c2ccc([N+](=O)[O-])o2)cc1C	4	x	1	7	7	x	x	x
COC(=O)c1cc(C(=O)OCC(=O)N(C)C2CCS(=O)(=O)C2)cc([N+](=O)[O-])c1 (stereo not drawn)	1	0.7	0	22*	12*	-2	-1	-2
CC1=NN(C(=O)c2ccc(Cn3cc(Br)c([N+](=O)[O-])n3)o2)C(O)(C(F)(F)F)C1 (stereo not drawn)	9	0.67	-3	18*	8	8	3	5
O=C(Nc1cccc(NC(=O)c2ccc([N+](=O)[O-])o2)c1)c1ccco1	10	0.46*	-30	24*	17*	99*	10*	30*
CC(=O)N1CCN(c2ccc(NC(=O)c3ccc([N+](=O)[O-])o3)cc2Cl)CC1	6	0.62	-4	14*	5	56*	4.9*	15
O=C(Nc1ccc(Cc2ccncc2)cc1)c1cccc([N+](=O)[O-])c1	3	0.67	5	2	2	x	x	x
COc1ccc(S(=O)(=O)N2CCOC2CNC(=O)C(=O)NCCc2ccccc2)cc1C (stereo not drawn)	4	0.81	-12	43*	15*	0	-1	-2
CC(=NNC(=O)c1ccc(N(C)C)cc1)c1ccc(C)cc1C	x	0.68	x	x	x	x	x	x
CN1CCN(C(c2ccccn2)c2cc(Cl)c3cccnc3c2O)CC1 (stereo not drawn)	8	0.62	-7	5	-1	x	x	x
CC12CCC(C(=O)N(CSC(=S)NN=Cc3ccccc3O)C1=O)C2(C)C (stereo not drawn)	x	0.7	x	x	x	x	x	x
CON=Cc1c(-c2ccc(Cl)cc2)nc2cc(C)ccn12	x	0.66	x	x	x	x	x	x
Cc1cc(C(=O)N/N=C/c2ccc([N+](=O)[O-])o2)c(C)o1	6	x	-12	13*	9	98*	7.9*	17
Cc1ccnc2c1ccc1c(C)ccnc12	x	0.28*	8	39*	37*	70*	25*	20
O=C(CSc1ncccn1)NC(=O)Nc1ccc2c(c1)OCCO2	7	0.56	-4	12*	9	8	6.4*	5
O=C(NNC(=S)NC(=O)c1ccccc1)c1ccc([N+](=O)[O-])cc1	-9	0.6	-2	-3	-2	x	x	x
CS(=O)(=O)N1CCN(c2ccccc2NC(=O)c2ccc([N+](=O)[O-])o2)CC1	1	0.69	0	1	0	x	x	x
CCc1ccc(NC(=O)CSc2ccc(-c3ccccn3)nn2)cc1	10	0.64	-13	13*	15*	9	9.3*	8
CC1CCN(c2ccc(/C=N\Nc3nncn3N)cc2[N+](=O)[O-])CC1	3	x	-9	15*	5	-2	0	-5
COc1cc2c(cc1OC)CN(C(=S)Nc1ccccc1)CC2	-1	0.72	1	0	2	x	x	x
CN1CCN(c2ccc(-c3ccc4ccccc4n3)cc2)CC1	2	0.68	5	x	x	x	x	x
O=C(NNC(=O)c1cc(Br)ccc1O)c1csc(N2CCOCC2)n1	x	x	-3	37*	33*	27*	27*	27*
Cc1ccc(NC(=O)Cn2cnc3ccccc32)cc1C	7	0.68	-14	14*	14*	20*	14*	11
Cc1nn(-c2ccccc2)c(N2CCCC2)c1C=Nn1cnc2scc(-c3ccccc3)c2c1=O	x	0.77	x	x	x	x	x	x
COc1cc(C(=O)N=c2sccn2C)c([N+](=O)[O-])cc1OC	3	0.68	-3	x	x	x	x	x
SMILES	phage Ecoli inh	E coli growth-1	Tat export inh	AddAB inh	E coli growth-2	AddAB confirm	RecBCD counter	bact viab count
O=C(N/N=C/c1ccc([N+](=O)[O-])o1)C(O)c1ccccc1 (stereo not drawn)	11	x	-20	86*	15*	96*	11*	29*
Oc1ccc(N=Nc2c(O)ccc3ccccc23)cc1	3	0.59	-5	13*	13*	60*	4	17
c1ccc2nc(-c3ccc(N4CCOCC4)cc3)ccc2c1	4	0.68	-1	40*	43*	-4	-1	-4
COc1cccc(/C=N/NC(=O)N/N=C/c2cccc(OC)c2O)c1O	11	x	-5	15*	12*	12	11*	9
COc1cc(OC)cc(C(=O)NN=Cc2ccc(OC)c(COc3ccc4ccccc4c3)c2)c1	x	0.73	x	x	x	x	x	x
O=C(NN=C1CC2C=CCC12)c1ccco1 (stereo not drawn)	x	0.69	x	x	x	x	x	x
Cc1nnc(NC(=O)c2ccc(N3CCCC3=O)cc2)s1	6	0.68	-3	x	x	x	x	x
CCCC(=O)Nc1ccc(C(=O)N/N=C/c2ccc([N+](=O)[O-])o2)cc1	10	x	-21	18*	22*	100*	12*	28*
COc1cccc(/C=N\NC(=O)c2ccc(Cn3cc(Br)c([N+](=O)[O-])n3)o2)c1O	10	x	-4	16*	9.9*	31*	7.1*	20
CCN(CC)C(=O)C(=O)NN=Cc1ccc(C(=O)OC)cc1	x	0.69	x	x	x	x	x	x
CCn1nnc(NC(=O)c2ccc([N+](=O)[O-])o2)n1	7	0.56	-11	19*	11*	61*	6.5*	12
CCOCCn1c(CN(C)Cc2ccccc2)nc2c1c(=O)n(C)c(=O)n2C	4	0.74	-14	100*	100*	-5	-1	-4
CSc1nc(N)nc2c1ncn2CC(=O)Nc1ccc(C)c(C)c1	9	0.63	15	15*	12*	13*	11*	7
Nc1ccc2ncccc2c1N	2	0.66	4	-2	-5	x	x	x
O=S(=O)(Nc1nccs1)c1ccc(Br)cc1	4	0.64	-4	4	1	x	x	x
CC(=NO)c1ccc(Cl)c(Cl)c1	x	0.67	x	x	x	x	x	x
O=C(Cn1cncn1)NN=Cc1ccccc1Cl	x	0.64	x	x	x	x	x	x
C[n+]1cccc(C(=O)NN=Cc2ccc3c(c2)OCO3)c1	x	0.7	x	x	x	x	x	x
